# Reference: ChEMBL document CHEMBL3433997, “St. Jude Leishmania screening dataset” (2016)
# Molecular target: Solute carrier family 2, facilitated glucose transporter member 1 (Homo sapiens) (UniProt P11166)
# Experiment: ST_JUDE_LEISH: Cytotoxicity at 2uM final concentration against transgenic Leishmania Mexicana promastigotes LmGLUT1 that are glucose transport deficient and complemented with the human glucose transporter GLUT1. Activity is measured by DNA content using SYBR green in vitro
# Format: functional
# Chain of Solute carrier family 2, facilitated glucose transporter member 1 (Homo sapiens) (P11166 whole entry): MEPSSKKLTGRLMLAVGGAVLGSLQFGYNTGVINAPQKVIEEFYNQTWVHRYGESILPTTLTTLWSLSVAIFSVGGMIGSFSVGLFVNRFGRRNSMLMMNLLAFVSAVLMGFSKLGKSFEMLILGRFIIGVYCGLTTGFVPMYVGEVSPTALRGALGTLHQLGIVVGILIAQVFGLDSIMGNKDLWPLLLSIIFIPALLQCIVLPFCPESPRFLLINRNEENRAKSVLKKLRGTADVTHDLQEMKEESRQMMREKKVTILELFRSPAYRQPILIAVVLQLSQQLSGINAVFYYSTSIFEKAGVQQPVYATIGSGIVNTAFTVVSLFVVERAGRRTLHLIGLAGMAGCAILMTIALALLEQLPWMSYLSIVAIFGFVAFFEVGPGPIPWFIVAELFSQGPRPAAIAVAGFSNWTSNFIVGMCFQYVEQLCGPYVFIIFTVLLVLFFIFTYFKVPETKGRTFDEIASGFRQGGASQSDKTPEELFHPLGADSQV
row,SMILES,inhibition
1,CC(=O)Nc1nc(C(=O)Nc2cccc(-c3ccc(-c4nc5cccc(C)c5[nH]4)s3)c2)cs1,6.86%
2,Cc1cc(NC(=O)Nc2ccc3sccc3c2)c2ccccc2n1,2.24%
3,CCOC(=O)c1ccc(NC(=O)Nc2cccc(-c3ccc(-c4nc5cccc(C)c5[nH]4)s3)c2)cc1,-0.56%
4,COc1ccccc1C1CC(c2ccccc2)=NN1C(=O)c1ccccc1 (stereo not given),-3.13%
5,CC1CC(C)CN(S(=O)(=O)c2cc(C(=O)Nc3cccc([N+](=O)[O-])c3)ccc2Br)C1 (stereo not given),7.03%
6,CCNc1cc(C(=O)N[C@@H](Cc2ccccc2)[C@H](O)CNC(CC)c2cccc(Cl)c2)cc(N2CCCCS2(=O)=O)c1 (stereo not given in full),4.81%
7,CCN(CC)C(=O)c1cccc(C=Cc2ccc(-c3c(C)[nH]c(C)c(Cl)c3=O)cc2)c1,2.65%
8,CC(C)=CCc1c(-c2ccc(O)cc2O)oc2c3c(cc(O)c2c1=O)OC(C)(C)C=C3,5.72%
9,Clc1ccc(CNCCCCCCNCc2ccc(Cl)cc2)cc1,-1.01%
10,CCC(C)NC(=O)Cn1c2ncccc2c(=O)n1-c1ccc(C)cc1 (stereo not given),5.25%
11,Cc1[nH]c(C)c(-c2ccc(-c3cccc(Cl)c3)nc2)c(=O)c1Br,0%
12,CCOc1cc2ncnc(Nc3ccc(OCc4c(Cl)cccc4Cl)c(OC)c3)c2cc1OCC,4.01%
13,CCCC1(C)CSc2ccccc2C(c2ccccc2)N1 (stereo not given),4.9%
14,COc1ccc(CN(C)CCCc2ccc(NC(=O)c3cc4ccccc4[nH]3)cc2)cc1OC,3.27%
15,O=C(C(=O)c1ccc(Nc2ccnc3cc(-c4ccccn4)ccc23)cc1)c1ccccc1,-1.32%
16,COc1ccc(NS(=O)(=O)c2ccc(C(=O)Nc3ccc(C(F)(F)F)cc3)cc2)cc1N1CCN(CC2CC2)CC1,0.55%
17,O=[N+]([O-])c1cccc(NC(=S)N2CCCN(Cc3ccc(Cl)cc3Cl)CC2)c1,2.36%
18,Cc1cc(C(F)(F)F)cc(-n2ncc(-c3ccc(C(=O)NCCNCc4ccccc4)cc3)c2N)n1,0.77%
19,O=C(CCCCCNC(=O)c1ccc(O)c(-c2ccc(Cl)c(Cl)c2)c1)NCc1cccc2ccccc12,2.63%
20,CN1CCC(C(=O)Nc2ccc(-c3cccc(-c4nc5cc(C(F)(F)F)ccc5[nH]4)c3)cc2)CC1,0.78%

row,SMILES,inhibition
1,COCCNC(=O)C1CCN(C(c2ccc(Cl)cc2)c2ccc(Cl)cc2)CC1,7.23%
2,O=C(Nc1ccc(-c2ccccc2)s1)N[C@H]1CCN(Cc2ccc(OCCCN3CCCCC3)cc2)C1,0.93%
3,O=C(Nc1cccc(C(F)(F)F)c1)c1cccc(S(=O)(=O)NCC2CCCN(Cc3ccccc3)C2)c1 (stereo not given),1.71%
4,CC(C)[C@H]1CC[C@H](C)C[C@@H]1OC(=O)N[C@@H](Cc1ccc(O)cc1)C(=O)NC1CCN(Cc2ccc(OCCCN(C)C)cc2)C1 (stereo not given in full),5.09%
5,COc1ccc(-c2nc(NC(=O)Cc3ccc4c(c3)OCCO4)sc2C)cc1,3.71%
6,Cc1c(S(=O)(=O)Nc2ccc3nccc(N4CCN[C@H](C)C4)c3c2)sc2ccc(Cl)cc12,-0.53%
7,Cc1nc(-c2nc(NCCc3cnccn3)ncc2-c2ccsc2)sc1C,0.04%
8,COc1cc2c(cc1N1CC(C)NC(C)C1)N(C(=O)c1ccc(-c3ccc(-c4ncc[nH]4)cc3C)cc1)CC2 (stereo not given),2.21%
9,CCC(Nc1noc(-c2c(-c3ccccc3)noc2C)n1)c1ccccc1 (stereo not given),-1.15%
10,COc1cc(N)cc2sc(N)nc12,-1.04%
11,c1ccc(-c2ccc(CNCc3ccc(-c4cccc(-c5nc6ccccc6[nH]5)c4)cc3)s2)nc1,1.04%
12,CCCc1cc(Cc2cnc(N)nc2N)cc2c1OC(C)C2C (stereo not given),8.26%
13,COc1c(C)cc(I)cc1CNCCCNc1cc(=O)c2ccccc2[nH]1,0.43%
14,COc1ccc2c(NN=Cc3ccccn3)ccnc2c1,13.7%
15,CNC(=O)Cc1ccc(C(=O)Nc2cccc(-c3cccc(-c4nc5cc(C(F)(F)F)ccc5[nH]4)c3)c2)cc1,-0.26%
16,Oc1ccc(-c2cc(COc3ccccc3C(F)(F)F)c(C3=CCNCC3)cc2COc2ccccc2C(F)(F)F)cc1,2.69%
17,O=C1C2C3SC(c4c3ccc3ccccc43)C2C(=O)N1c1ccccc1 (stereo not given),-0.44%
18,CCCC(C)N(Cc1ccc(C(C)(C)C)cc1)C(=O)c1cccc(OC)c1 (stereo not given),-0.57%
19,O=C(CC1CCCC1)N(Cc1ccc(-c2ccc(CNC3Cc4ccccc4C3)cc2)cc1)CC1CCCCN1 (stereo not given),38.3%
20,O=C(/C=C/c1ccc(Cl)cc1)NCCCCCN1CCCC(C(=O)Nc2cccc(Cl)c2)C1 (stereo not given),2.85%
